Source: PubChem
Most compounds without a hit are left out; they make up all but 0.41% or so of the library.
GAA inhib: inhibitors of human lysosomal alpha-glucosidase; P10253; purified human GAA, 4-MU-alpha-glucoside fluorescence; Potency, µM (top dose mostly 76.9 µM), without a hit: top-dose activity change, negative = inhibition, hits mostly inhibitors; actives 0.005% (n = 200,000); AID 1466;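 further: potency means the concentration at half of the fitted maximal effect; plate controls were uninhibited enzyme wells for no effect and no-enzyme background for full effect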
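Human enzyme at 4 nM with 400 uM 4-methylumbelliferyl-alpha-D-pyranoside, citrate/phosphate buffer pH 5.0, 0.005% Tween-20, 20 min at room temperature. Compounds up to 77 uM. 4-MU fluorescence (Ex 365/Em 440) read after NaOH/glycine stop; AC50 from Hill fit.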
aGal spleen mod: alpha-galactosidase A (human) modulation; P06280; human spleen homogenate, 4MU-alpha-Gal fluorescence, 40 min; Potency, µM (highest dose often 80 µM), for inactives: at the highest dose activity change, negative = inhibition, actives largely listed as inhibitors; actives 0.008% (n = 240,000); AID 2107;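 further: potency means the concentration at half of the fitted maximal effect; 0% = enzyme with vehicle and -100% = no enzyme basal signal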
Target sequence (P06280 32-429 limits assumed): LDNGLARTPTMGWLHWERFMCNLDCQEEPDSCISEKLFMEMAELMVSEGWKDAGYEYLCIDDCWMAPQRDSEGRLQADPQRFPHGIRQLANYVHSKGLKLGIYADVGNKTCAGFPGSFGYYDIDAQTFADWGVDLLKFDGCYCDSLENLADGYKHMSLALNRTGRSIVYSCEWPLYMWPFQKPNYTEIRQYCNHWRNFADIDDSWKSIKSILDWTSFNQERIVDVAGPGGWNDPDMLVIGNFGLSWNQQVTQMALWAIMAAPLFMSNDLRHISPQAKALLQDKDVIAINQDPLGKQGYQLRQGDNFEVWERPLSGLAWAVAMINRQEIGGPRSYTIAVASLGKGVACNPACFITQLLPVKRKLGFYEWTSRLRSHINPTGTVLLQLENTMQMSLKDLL
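Human spleen homogenate (1 ug) was the enzyme source, with 4-methylumbelliferyl-alpha-D-galactopyranoside (1 mM final) in pH 5.0 citrate buffer with 0.01% Tween-20. Compounds were titrated; after 40 min at 37C, NaOH/glycine stop, 4-MU fluorescence read; AC50 from Hill fits.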
GAA spleen mod: inhibits or activates alpha-glucosidase in human spleen homogenate. P10253. human spleen homogenate, 4-MU-alpha-glucoside fluorescence. Potency, µM (series often up to 79.9 µM), for inactives: top-dose activity change, negative = inhibition, hits mostly inhibitors. actives 0.006% (n = 240,000);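 further: potency means the concentration at half of the fitted maximal effect; 0% = enzyme with vehicle and -100% = no enzyme basal signal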
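Human spleen homogenate (1 ug) incubated with compounds and 1 mM 4-methylumbelliferyl-alpha-D-glucopyranoside in pH 5.0 citrate/phosphate buffer, 37 C, 40 min. Stopped at pH 10; 4-MU fluorescence (Ex 365/Em 440 nm); AC50 by Hill fit.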
GLA inh pH 4.5: alpha-galactosidase A (human) inhibition, pH 4.5 | 230,000 tested, under 10 active | purified enzyme, 4-MU-alpha-Gal fluorescence, pH 4.5 | activity change, negative = inhibition, % at 105 µM;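 further: 0% = full activity with enzyme and -100% = basal without enzyme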
GAA glycogen: inhibitors or activators of human alpha-glucosidase glycogen cleavage. P10253. AID 2100. recombinant GAA, glycogen substrate, Amplex Red glucose oxidase fluorescence. Potency, µM (highest dose often 76.4 µM), for the others: top-dose activity change, negative = inhibition, usual class: inhibitors. actives 0.38% (n = 300,000);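 further: potency means the concentration at half of the fitted maximal effect; 0% = full enzyme reaction and -100% = no-enzyme basal signal; the screen sought inhibitors and activators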
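Recombinant enzyme (4 nM final) with compounds titrated up to 77 uM and bovine liver glycogen (30 ug) in citrate pH 5.0, 0.01% Tween-20, 37 C 40 min. Released glucose detected by Amplex Red/glucose oxidase (Ex 573/Em 610); AC50 from Hill fits.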
N370S GC mod: inhibitors or activators of N370S glucocerebrosidase for Gaucher disease. AID 2101. actives 0.092% (n = 330,000). Potency, µM (doses to about 59.4 µM), for inactives: at the highest dose activity change, negative = inhibition, most hits filed as inhibitors. N370S GC spleen homogenate, 4MU-glucoside fluorescence;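 further: potency means the concentration at half of the fitted maximal effect; 0% = full enzyme activity and -100% = no enzyme basal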
An asterisk follows results filed as active; ? = inconclusive; . = no result given; [ ] = dose if it differs, or a comment. The call rests on the fitted dose curve; in most records, active means well fitted curve in the direction sought with a large enough effect; inconclusive means small, poorly fitted or top-dose-only effect, or another doubt; inactive means no such curve, though single readings can be large; an effect the other way counts as inactive or inconclusive.

SMILES	GAA inhib	aGal spleen mod	GAA spleen mod	GLA inh pH 4.5	GAA glycogen	N370S GC mod
Oc1ccc(/C=N/Nc2ccc(Cl)nn2)cc1O	.	.	.	.	6.3µM*	-7%
CC1(C(=O)O)Sc2[nH]c(=O)sc2C2c3ccccc3OC(=O)C21 (configuration not stated)	1%	6%	5%	2	25µM*	-8%
COc1ccc(OC)c(S(=O)(=O)Nc2ccc(O)c3ccccc23)c1	-2%	1%	-7%	2	14µM*	19%
O=c1c2cccnc2n(Cc2ccccc2F)c(=O)n1Cc1ccccc1Cl	.	.	.	.	7%[76.3 µM]	.
N=c1c2c(-c3ccccc3)c(-c3ccccc3)n(Cc3ccccc3)c2ncn1CCCn1ccnc1	?	1%	-2%	-31	2%	2.2µM*
Cc1ccc(NS(=O)(=O)c2cc([N+](=O)[O-])ccc2NNC(=S)Nc2cc(C)ccc2C)c(C)c1	-11%	-4%	-6%	-11	7%	?
CC(C)CC1Nc2ccc(C(=O)NCCCN3CCCCC3C)cc2NC1=O (configuration not stated)	.	.	.	.	13µM*	-6%
CC(Cc1ccc(O)c(O)c1)C(C)Cc1ccc(O)c(O)c1 (configuration not stated)	.	-9%	-1%	-5	.	-3%
NCCCCCCCCCCNCCCN	.	-3%	-3%	.	.	-1%
CCc1ccc(Nc2c([N+](=O)[O-])c(=O)oc3ccccc23)cc1	.	6%	10%	-7	-1%	-6%
CNC(=O)CN1C(=O)c2cccc3cccc1c23	-1%	-11%	-13%	-1	6%	3%
COc1cccc([C@@H]2Oc3ccc(Br)cc3C[C@H]2OC(=O)N[C@H]2CCCc3ccccc32)c1	.	8%	7%	-6	.	-3%
C#CCOCCOCCOCCNc1nc(N2CCN(C(=O)CCCCCCCCCCNC(=O)[C@H]([C@@H](C)CC)n3cc(CCCCN=C(N)N)nn3)CC2)nc(N2CCN(C(=O)CCCCCCCCCCNC(=O)[C@H](CCCN=C(N)N)n3cc(C[C@@H](C)CC)nn3)CC2)n1	.	.	.	.	.	8.9µM*
C/C(=C\C(=O)c1ccncc1)Nc1ccccc1O	-4%	10%	-3%	-17	25µM*	-3%
CCOc1ccc(N(CC)S(=O)(=O)c2c(C)[nH]c(=O)[nH]c2=O)cc1	.	.	.	.	-2%	-6%
COc1ccc(S(=O)(=O)N2CCC(C(=O)Nc3ccc(Oc4ccccc4)cc3)CC2)cc1OC	.	.	.	.	11µM*	.
COc1cc(/C=N/n2c(-c3ccccc3)n[nH]c2=S)ccc1O	-3%[15.4 µM]	14%	13%	-13	?	14µM*
O=C(CN1CCN(c2ccc(O)cc2)CC1)NC(=O)NCc1ccco1	5%	4%	8%	7	3.2µM*	-4%
Oc1ccc(Nc2nc(-c3cccnc3)cs2)cc1	.	.	.	.	18µM*	7%
C/C(=N\N1CCN(C2c3ccccc3-c3ccccc32)CC1)c1ccncc1	?	-12%	5%	3	28µM*	1%
CCc1ccc(C2/C=C\CNC(c3ccccc3)C(=O)N2Cc2ccc(C)cc2)cc1 (configuration not stated)	.	0%	7%	.	.	?
Oc1ccc(/C=N/NC(=S)NCC2CCCO2)cc1 (configuration not stated)	-2%	-1%	-11%	-10	32µM*	.
O=C(NCCc1cccs1)c1ccc(Cn2c(SCc3ccc(F)cc3)nc3cccnc32)cc1	.	.	.	.	1%[76.3 µM]	.
CCOc1ccc(N(CC(=O)Nc2cccc(C)c2C)S(=O)(=O)c2c(C)[nH]c(=O)[nH]c2=O)cc1	.	7%	-8%	-1	5%	11µM*
Cc1cc(O)ccc1N=Cc1c(C(F)(F)F)[nH][nH]c1=O	-11%	-2%	3%	3	22µM*	-5%
SMILES	GAA inhib	aGal spleen mod	GAA spleen mod	GLA inh pH 4.5	GAA glycogen	N370S GC mod
CCc1nn(CC(=O)NCc2ccccc2)c(=O)c2cccn12	.	.	.	.	15%[76.3 µM]	.
COc1ccccc1-c1nnc2n1N=C(c1ccc(O)c(O)c1)CS2	-7%	-1%	-1%	-3	11µM*	-6%
COC(=O)C1=C(C(=O)OC)[C@@H]2N(C)c3ccccc3[C@@]23C[C@@H](CO)N(C(=O)c2ccco2)C3=N1	.	0%[17.5 µM]	3%[17.4 µM]	5	.	-4%[12.8 µM]
CC(=O)/C(=N/Nc1cccc(Cl)c1)N1CCOCC1	-2%	3%	2%	-26	14µM*	1%
Cc1ccc(C2C3=C(CC(C)(C)CC3=O)N=C3c4ccccc4C(=O)C32)cc1 (configuration not stated)	-2%	1%	-16%	-14	-22%	16µM*
CCc1ccc(NC(=O)Cn2nnc(-c3ccccc3N)n2)cc1	.	.	.	.	17%[76.3 µM]	.
O=C(COc1cccc2cccnc12)N/N=C/c1ccccc1O	.	10%	2%	-4	3%	17%
C=Cc1ccc(C=C)cc1	.	18%	16%	.	.	19%
C=CCN1c2ccccc2[C@]23C[C@@H](C(=O)OC)N(S(=O)(=O)c4ccc5c(c4)OCCN5C)C2=NC(C(=O)OC)=C(C(=O)OC)[C@H]13	.	-5%[17.5 µM]	4%[17.4 µM]	0	.	-11%[12.8 µM]
O=C(NCc1ccccc1Cl)c1ccc(CS(=O)(=O)c2ccc(Br)cc2)o1	.	.	.	.	45µM*	.
CCc1ccc(NC(=S)Nc2cc(OC)c(NC(=O)C(C)C)cc2OC)cc1	2%	8%	2%	-2	12µM*	3%
COc1ccc2[nH]c(C(=O)O)c(NS(=O)(=O)c3ccc(Cl)s3)c2c1	7%	10%	7%	5	9.9µM*	9%
CCN1C(C)=C(C(=O)OC)C(c2ccccc2)N2C(=O)[C@](O)(C(=O)OC)CC(C#N)=C12 (some centres not stated)	.	18%[17.5 µM]	0%[17.4 µM]	.	.	3%[12.8 µM]
C#CCOCCOCCOCCNc1nc(N2CCN(C(=O)CCCCCCCCCCNC(=O)Cn3cc(C[C@@H](C)O)nn3)CC2)nc(N2CCN(C(=O)CCCCCCCCCCNC(=O)[C@H](CCCCN)n3cc(CCCC(=O)O)nn3)CC2)n1	.	.	.	.	.	-14%
NCCCC[C@H](NC(=O)[C@H](CS)NC(=O)[C@@H](N)Cc1cnc[nH]1)C(=O)N[C@@H](Cc1ccccc1)C(=O)N[C@@H](Cc1c[nH]c2ccccc12)C(=O)N[C@@H](Cc1c[nH]c2ccccc12)C(=O)O	.	-11%	-2%	.	.	2%
Cc1ccc2[nH]c(=O)c(-c3nc4cc(C)ccn4c3NCc3ccco3)cc2c1	?	-2%	6%	-11	9.9µM*	-11%
O=C(O)CC/C(=N/Nc1ncc(C(F)(F)F)cc1Cl)C(=O)O	-3%	2%	-2%	5	18µM*	-8%
Cc1ccc(CNC(=O)Cc2cccs2)cc1	-5%	5%	-13%	-12	2%	4%
CC(=O)N1CCN(S(=O)(=O)c2ccc3c(c2)CC(=O)N3)CC1	.	.	.	.	12µM*	.
